# Laboratory results from publication PMC10726135, “HNF4α isoforms regulate the circadian balance between carbohydrate and lipid metabolism in the liver”.
# Whole data set: some 18,000 sequences, median “log2 normalized intensity” near 0.36, cut for the highest 2% near 7.3. This is one part of a sample in which the highest values are shown more often than they occur.
# Target: T1, HNF4alpha8 (COS-7 nuclear extract) (Homo sapiens, UniProt P41235-5 1-452)
# T1 sequence: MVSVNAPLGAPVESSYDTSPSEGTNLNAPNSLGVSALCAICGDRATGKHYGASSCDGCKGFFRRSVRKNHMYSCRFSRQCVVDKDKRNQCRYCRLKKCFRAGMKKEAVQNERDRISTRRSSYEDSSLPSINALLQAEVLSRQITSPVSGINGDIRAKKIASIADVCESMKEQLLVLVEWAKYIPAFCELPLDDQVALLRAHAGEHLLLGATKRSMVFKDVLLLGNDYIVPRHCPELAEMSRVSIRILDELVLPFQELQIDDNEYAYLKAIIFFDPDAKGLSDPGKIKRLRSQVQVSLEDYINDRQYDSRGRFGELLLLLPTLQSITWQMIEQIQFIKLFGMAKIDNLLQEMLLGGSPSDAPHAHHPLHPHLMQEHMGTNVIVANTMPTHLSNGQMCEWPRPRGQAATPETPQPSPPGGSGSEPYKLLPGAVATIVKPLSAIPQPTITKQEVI
# Test: protein-binding microarray; COS-7 nuclear extract on double-stranded Agilent 4x180k PBM; binding buffer, salt, pH and temperature not given in the material; high values mean tight binding
# Conditions: chain copies: 2; label: 3' end of strand 1 on the slide; dsDNA, one strand shown
# How it was run: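 COS-7 cells were transiently transfected by CaPO4 with an expression vector for a human HNF4α isoform, and nuclear extracts were prepared from them. The extracts were applied to a custom Agilent SurePrint G3 4x180k array of double-stranded ~60-nt oligonucleotides, with ~44,000 test sequences spotted in quadruplicate. An Agilent G2565CA scanner imaged bound HNF4α at 2-µm resolution. Binding signal is the background-corrected, normalized gProcessedSignal from Agilent software.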
row,Sequence,binding signal
1,AAATCTGCCCAACCTTTGCCCCTGGAGGGAGCCTAGGGAGATTAGAGTATCGGTCGA,4.18 log2 normalized intensity
2,GAGCTCAGTCACAGCAGTGGACTTTGACCTGCCTAGGGAGATTAGAGTATCGGTCGA,11.7 log2 normalized intensity
3,AGGCAAAGGTGTCAGGACCTTTCTTTATGGGCCTAGGGAGATTAGAGTATCGGTCGA,0.451 log2 normalized intensity
4,AAGGTTGGTTTTTGGAGACAGGAGTAGTCAGCCTAGGGAGATTAGAGTATCGGTCGA,0.982 log2 normalized intensity
5,GCCTCTCTGTGCTGGAACTTGCTTCCTTATGCCTAGGGAGATTAGAGTATCGGTCGA,1.37 log2 normalized intensity
6,CTTTATACCTGTACGTTACTCTGTACCTCGGCCTAGGGAGATTAGAGTATCGGTCGA,1.8 log2 normalized intensity
7,TGACCTGGTACTATGACCTTTCACCTTTTAGCCTAGGGAGATTAGAGTATCGGTCGA,7.78 log2 normalized intensity
8,ACCTCTGTAATAACTGCAGTGCCACTCGGGGCCTAGGGAGATTAGAGTATCGGTCGA,-0.418 log2 normalized intensity
9,GTGCTCCTCCCCATCTCAGCCTCTCAGGTCGCCTAGGGAGATTAGAGTATCGGTCGA,1.84 log2 normalized intensity
10,TTACTGGGGCCCATTGTATGAGGGTGAAGTGCCTAGGGAGATTAGAGTATCGGTCGA,0.972 log2 normalized intensity
11,AGGGATTGTTTAGGTACAAAGTCCATTGGAGCCTAGGGAGATTAGAGTATCGGTCGA,8.46 log2 normalized intensity
12,CTTTGACCTCAGAGAGCCGGAAACTCCACCGCCTAGGGAGATTAGAGTATCGGTCGA,-0.861 log2 normalized intensity
13,TGCTCACGTTTTCCTGCTGACCCTCTCCCCGCCTAGGGAGATTAGAGTATCGGTCGA,4.22 log2 normalized intensity
14,ACTTTGGGGAAATGACCTTTGTCCAGCTGTGCCTAGGGAGATTAGAGTATCGGTCGA,7.84 log2 normalized intensity
15,AGGTGTAACCTGCTCTCTCATGCCCTTTGCGCCTAGGGAGATTAGAGTATCGGTCGA,4.81 log2 normalized intensity
16,GAGGTTCCTGGAACTCTGACCTTTGCCCCCGCCTAGGGAGATTAGAGTATCGGTCGA,10.3 log2 normalized intensity
17,TCTTTGCACTTGATGTTCCCCCTCCCTGGAGCCTAGGGAGATTAGAGTATCGGTCGA,4.84 log2 normalized intensity
18,GTCCCTGGCCCCGGGGCGGGGGCGGGCTGGGCCTAGGGAGATTAGAGTATCGGTCGA,-0.21 log2 normalized intensity
19,TTAGGGAGGGGCCAGGACAAAGGTCCTGTGGCCTAGGGAGATTAGAGTATCGGTCGA,2.51 log2 normalized intensity
20,GGTTAAAATTTATCTATTGGGTACAATGTTGCCTAGGGAGATTAGAGTATCGGTCGA,2.37 log2 normalized intensity
21,CTACAGGGTATGAATTTAACCTTTGCTCTCGCCTAGGGAGATTAGAGTATCGGTCGA,7.57 log2 normalized intensity
22,TGTCAGGAACAACTTCGGGAATCTGACCTTGCCTAGGGAGATTAGAGTATCGGTCGA,4.3 log2 normalized intensity

row,Sequence,binding signal
1,GCAAACCTGCCCTTTGCTCCAGAGGAAGATGCCTAGGGAGATTAGAGTATCGGTCGA,3.81 log2 normalized intensity
2,ACATCAGAAGTTGGACTTTGTACATTCCAAGCCTAGGGAGATTAGAGTATCGGTCGA,8.13 log2 normalized intensity
3,GCAGTGAGGGTGGGTTCAAAGGTCAGAAAAGCCTAGGGAGATTAGAGTATCGGTCGA,8.97 log2 normalized intensity
4,AAGGGTCAAGGGTCATTTGTTTTTACAGACGCCTAGGGAGATTAGAGTATCGGTCGA,6.77 log2 normalized intensity
5,GACCTGTCTTCCTGGTGACCTTTGTTTGGTGCCTAGGGAGATTAGAGTATCGGTCGA,5.66 log2 normalized intensity
6,GAGGCTTTGAGTCATTGAGGCTTTGCCTTAGCCTAGGGAGATTAGAGTATCGGTCGA,-0.699 log2 normalized intensity
7,AGTGGACTTTGACCTTGTTTTCAATGACTAGCCTAGGGAGATTAGAGTATCGGTCGA,7.8 log2 normalized intensity
8,GGCAGGCTTCGAAAAATGGGTCTGGGATGTGCCTAGGGAGATTAGAGTATCGGTCGA,0.36 log2 normalized intensity
9,TGACCTTTGCATTCTTACCCAAGCCCCAAAGCCTAGGGAGATTAGAGTATCGGTCGA,4.12 log2 normalized intensity
10,CTCATTCCTATTCGGTGCTGACCTTTGTTCGCCTAGGGAGATTAGAGTATCGGTCGA,8.62 log2 normalized intensity
11,ACCTTTGACCCTTCTCTGGGAGAAAGGGAGGCCTAGGGAGATTAGAGTATCGGTCGA,3.86 log2 normalized intensity
12,CCTCGAGGCAACCTTTGACCTGGTACTATGGCCTAGGGAGATTAGAGTATCGGTCGA,6.8 log2 normalized intensity
13,TGTGCTGCCCCCGATAGCACTATTAGTCTTGCCTAGGGAGATTAGAGTATCGGTCGA,3.06 log2 normalized intensity
14,GAGGTGTCAGCCACCCCTCCTCCTGGGGGCGCCTAGGGAGATTAGAGTATCGGTCGA,2.93 log2 normalized intensity
15,AGTCCTGACCTTGGACTCTGCCCTTGGCCTGCCTAGGGAGATTAGAGTATCGGTCGA,6.67 log2 normalized intensity
16,AGAGGGGGTTTGTTTTTTGCCCTTTGTACCGCCTAGGGAGATTAGAGTATCGGTCGA,8.63 log2 normalized intensity
17,ACAACCAGGGAGATGTGAGCGACCTTTGCAGCCTAGGGAGATTAGAGTATCGGTCGA,4.55 log2 normalized intensity
18,ACTTTAACCTTTAGATTACTAGGAATTGATGCCTAGGGAGATTAGAGTATCGGTCGA,1.53 log2 normalized intensity
19,GGTCAAAGTACATCCCCTAAAACATCAAATGCCTAGGGAGATTAGAGTATCGGTCGA,3.45 log2 normalized intensity
20,GTTGGGCAGAAGGTGTTTCAGATGGACCAAGCCTAGGGAGATTAGAGTATCGGTCGA,1.98 log2 normalized intensity
21,TCAAAGTCCAAATAGCGCTAACTCTATATCGCCTAGGGAGATTAGAGTATCGGTCGA,0.779 log2 normalized intensity
